An excerpt weighted towards active compounds, which were near 4.3% of everything screened.
D3 ag = qHTS of D3 Dopamine Receptor Agonist: qHTS. max activation, %. 410,000 compounds, 0.58% hits. D3R DiscoveRx beta-arrestin cells, luminescence, 90 min. D(3) dopamine receptor (Homo sapiens), P35462; in the data active = max activation above about 30%
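Cells at 1500/well, incubated overnight, then treated with pinned compounds (dopamine as control) for 90 min at 37 degrees C. DiscoveRx reagent added for 30 - 60 minutes at room temperature; luminescence read.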
D3 antag = qHTS of D3 Dopamine Receptor Antagonist: qHTS; D3R cells, DiscoveRx beta-arrestin luminescence, antagonist mode; active compounds read low; max response, negative = inhibition, %; 360,000 compounds, 2.5% hits; AID 652054, 2013; in the data active = max response below about -50%; inconclusive = no clear call, values can overlap the other calls
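Cells plated overnight at 1500 cells/well, then exposed to library compounds with dopamine controls for 90 minutes at 37 degrees C. DiscoveRx reagent added for 30–60 minutes at room temperature; luminescence read, quantitative HTS format.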
GLP1R ag = qHTS of GLP-1 Receptor Agonists. Glucagon-like peptide 1 receptor (Homo sapiens), P43220. HEK293 GLP-1R CRE-luciferase, luminescence, 4-6 h; cells express a hypersensitive GLP-1R form. Potency, µM (titrated, usually from 45.6 µM), most hits filed as activators. 380,000 compounds, 0.007% hits
Target sequence (P43220 whole entry, looked up): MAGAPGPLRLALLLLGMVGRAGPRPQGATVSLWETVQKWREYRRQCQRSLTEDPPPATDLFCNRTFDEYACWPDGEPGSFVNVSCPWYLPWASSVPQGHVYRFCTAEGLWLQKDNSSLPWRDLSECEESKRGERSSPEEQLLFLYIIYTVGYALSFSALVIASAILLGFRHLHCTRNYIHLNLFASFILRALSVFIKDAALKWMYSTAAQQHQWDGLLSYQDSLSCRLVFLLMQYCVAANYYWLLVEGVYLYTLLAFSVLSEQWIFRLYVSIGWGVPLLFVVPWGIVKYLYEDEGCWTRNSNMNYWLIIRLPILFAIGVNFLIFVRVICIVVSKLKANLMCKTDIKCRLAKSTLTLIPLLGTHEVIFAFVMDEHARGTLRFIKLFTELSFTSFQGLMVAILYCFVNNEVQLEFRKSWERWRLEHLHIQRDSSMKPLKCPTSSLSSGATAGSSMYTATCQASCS
GLP-1R inv ag = qHTS of GLP-1 Receptor Inverse Agonists (Inhibition Mode); HEK293 GLP-1R CRE-luciferase, luminescence, 24 h; GLP-1R form is constitutively active; Potency, µM (doses to about 38.3 µM), usual class: inhibitors; 410,000 compounds, 1.6% hits; note: nearly all actives have a fitted effect of over 55% in size
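Assay principle: reduced luminescence from a cAMP-responsive reporter in HEK293 cells co-expressing a constitutively active GLP-1R. Conditions: 24 hr compound incubation, 37 deg C, 5% CO2.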
Large screens that a line does not name were inactive. Unless noted, calls come from the whole dose curve; as a rule, active = well fitted curve in the direction sought with a large enough effect; inconclusive = small, poorly fitted or top-dose-only effect, or another doubt; inactive = no such curve, though single readings can be large; an effect the other way counts as inactive or inconclusive.

C/C=C/c1ccc(OCC(O)CN2CCCCC2CC)c(OC)c1 (centres undefined)	GLP-1R inv ag 13µM
Cc1nn(C(C)C)c(C)c1CN1CCC(C(=O)Nc2cccc(-c3cccc(F)c3)c2)CC1	D3 antag -53.4, GLP-1R inv ag 5.01µM
COc1ccccc1-c1nn2c(=O)cc(CN3CCN(C(=O)/C=C/c4ccccc4)CC3)nc2s1	none (no result: D3 antag, GLP1R ag)
CC(=O)Nc1cccc(NC(=O)/C=C/c2ccc(S(=O)(=O)N3CCOCC3)cc2)c1	none
CC(C)C(O)(C#CCN1CCCC1)c1ccccc1 (centres undefined)	none
CN(C)c1ccc(CNC(=O)CCc2ccc(S(=O)(=O)N3CCCCCC3)cc2)cc1	GLP-1R inv ag 11.2µM
CCCCC(c1nnnn1CC1CCCO1)N1CCN(c2nc3ccccc3s2)CC1 (centres undefined)	GLP-1R inv ag 10µM
Brc1ccc2c(c1)CN1CCCC1=N2	D3 antag -50
Cn1cnnc1SCC(=O)Nc1ccc(C#N)cc1	none (no result: D3 antag, GLP1R ag)
CCOc1cc(N2CCOCC2)c(OCC)cc1NC(=O)CN1CCc2ccccc2C1	D3 antag inconclusive, GLP-1R inv ag 4.47µM
CCn1cc2nc(SCc3cccc(C)c3)n(CCc3ccccc3)c(=O)c2n1	GLP-1R inv ag 7.9µM (no result: D3 antag, GLP1R ag)
Cc1cccc(OCc2nnc(-c3ccccc3)o2)c1	none (no result: D3 antag, GLP1R ag)
CCC1CCCCN1CCCNC(=O)c1ccc2c(c1)N(Cc1ccccc1F)C(=O)c1ccccc1S2(=O)=O (centres undefined)	GLP-1R inv ag inconclusive (no result: D3 antag)
COC(=O)N/N=C/c1cn(Cc2ccccc2F)c2ccccc12	GLP-1R inv ag inconclusive
CSc1ccc(/C=N/N2CCN(Cc3ccc(Cl)cc3)CC2)cc1	D3 antag -54.2, GLP-1R inv ag inconclusive
Cc1ccc(Cn2c(/C=C/c3ccco3)nc3ccccc32)cc1	GLP-1R inv ag 11µM
COC(=O)c1ccc(Cn2c(O)c(N=NC(N)=S)c3ccccc32)o1	GLP-1R inv ag 10µM
O=C(NC(c1ccc(F)cc1)c1ccc2ccccc2n1)C1CCN(Cc2ccc(Oc3ccccc3)cc2)CC1 (centres undefined)	D3 antag -89.2, GLP-1R inv ag inconclusive
CC(C)c1cc(C(=O)NCc2ccc(F)cc2)no1	none (no result: D3 antag, GLP1R ag)
COc1ccc(CCNC(=O)c2cc3cc(Cl)ccc3nc2N)cc1OC	D3 ag 51
CCc1nnc2c(Nc3ccc(Br)c(C)c3)nc3ccccc3n12	none (no result: D3 antag, GLP1R ag)
O=C1C=CC(=O)N1c1ccc(O)cc1	none
Cc1nnc(NC(=O)c2ccc(S(=O)(=O)N3CCCCCC3)cc2)o1	D3 antag -72
CCCCNC(=S)Nc1ccc2nc(N3CCN(CC)CC3)cc(C)c2c1	GLP-1R inv ag inconclusive
COc1ccc(NC(=O)NNC(=O)COc2ccc(Cl)cc2C)cc1OC	none
Fc1ccc(C(c2nnnn2C2CCCC2)N2CCN(Cc3ccccc3)CC2)cc1 (centres undefined)	none
CC(NC(=O)c1cc(COc2ccc3ncccc3c2)on1)c1ccc(F)cc1 (centres undefined)	GLP-1R inv ag 1.78µM
C[C@@H](C(=O)Nc1ccc2ccccc2c1)[C@H]1C[C@]1(C)[C@H](NC(=O)c1cccnc1)c1ccccc1	D3 antag -50, GLP-1R inv ag inconclusive
CC1CCN(S(=O)(=O)c2ccc(NC(=O)CN3CCCC3)cc2)CC1	GLP-1R inv ag 1.78µM
CC(=O)c1sc2c(c1OC(=O)c1ccc(Cl)cc1)c(=O)n(-c1ccccc1)c(=S)n2-c1ccccc1	none
COc1ccc(-c2cc3nc(C)cc(N)n3n2)cc1	GLP-1R inv ag 7.94µM
Fc1ccc(NC(=S)NC2CC3CCCC(C2)N3Cc2cccs2)cc1 (centres undefined)	D3 antag -54.5, GLP-1R inv ag inconclusive
C[C@@]12C(=O)N(c3ccc(F)cc3)C(=O)N1[C@@H]1c3ccccc3OC[C@@H]1[C@H]2c1ccccc1	GLP-1R inv ag 10µM
O=c1c2sc(-c3ccccc3)cc2nc2n1CCCCC2	GLP-1R inv ag inconclusive
CCOC(=O)COc1c(OC)cc(Cl)cc1C1Nc2ccccc2C(=O)N1c1ccc(F)cc1 (centres undefined)	none

Bioassay records (PubChem)
